In PubChem BioAssay AID485318 (Broad Institute, 2010):
The campaign covered roughly 1,400 compounds. Fewer than 10 were called active.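 How the source made its calls: active means fluorescence-lowering compounds whose fitted half-maximal concentration is at or below ten times the highest valid dose tested; inconclusive means flat curve at 30 to 70% inhibition, or poor fit; inactive means the rest.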 These entries were drawn from the full list.

What follows are compounds tested against Histone deacetylase 3 (Homo sapiens) (UniProt O15379) (assay: HDAC3 deacetylase inhibitors, dose response, counter-screen for JMJD2C/GASC1 demethylase inhibitor project, biochemical, fluorescence, cherry-picked samples (AID 485318;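 further: enzyme preincubated with compound before substrate and trypsin were added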)). Details: recombinant HDAC3, fluorogenic peptide/trypsin coupled; series mostly up to 12 µM.
Sequence of Histone deacetylase 3 (Homo sapiens) (O15379 whole entry, looked up): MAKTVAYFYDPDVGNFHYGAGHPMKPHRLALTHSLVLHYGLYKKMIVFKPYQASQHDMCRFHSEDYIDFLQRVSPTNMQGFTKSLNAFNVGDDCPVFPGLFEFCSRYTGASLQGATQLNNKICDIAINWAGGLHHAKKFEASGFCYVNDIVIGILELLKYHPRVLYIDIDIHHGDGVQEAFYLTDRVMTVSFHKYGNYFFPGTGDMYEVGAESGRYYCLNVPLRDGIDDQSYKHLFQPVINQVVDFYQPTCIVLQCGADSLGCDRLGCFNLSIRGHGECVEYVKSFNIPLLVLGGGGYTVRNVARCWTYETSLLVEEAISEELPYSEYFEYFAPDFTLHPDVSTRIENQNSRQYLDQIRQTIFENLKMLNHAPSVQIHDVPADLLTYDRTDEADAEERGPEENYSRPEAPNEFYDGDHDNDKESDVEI

Question: Which outcome does the source give for `COc1cccc(OC)c1C(=O)NC(=S)N1CCOCC1` here?
Answer: The outcome was “inactive”.

Question: Which outcome does the source give for `COc1cccc(-n2nnc3c(=O)n(Cc4ccccc4F)cnc32)c1` here?
Answer: Its outcome is “inactive”.

Question: How did the outcome turn out when `CCn1c(SCC(=O)NCc2ccco2)nnc1-c1cccs1` was run?
Answer: The outcome was “inactive”.

Question: Which outcome does the source give for `CSc1nc(N)nc2c1ncn2CC(=O)N[C@H](C)c1cccc2ccccc12` here?
Answer: The outcome was “inactive”.

Question: With `COC(=O)C1=C(C)N(Cc2ccccc2)C(=NCCc2c[nH]c3ccccc23)N[C@H]1c1ccccc1` as the compound, how does the outcome read?
Answer: Its outcome is “inactive”.

Question: For `CC(=O)c1c(C)[nH]c(C(=O)NCCC2=CCCCC2)c1C`, which outcome is on record?
Answer: The outcome was “inactive”.

Question: With `COc1ccc(S(=O)(=O)Nc2ccc3c(c2)CC(=O)N([C@@H](C)CO)C[C@H](C)[C@@H](CN(C)S(=O)(=O)c2ccc(F)cc2)O3)cc1` as the compound, how does the outcome read?
Answer: Its outcome is “inactive”.

Question: Which outcome does the source give for `COc1ccccc1NC(=O)COC(=O)c1[nH]c(=O)[nH]c(=O)c1N` here?
Answer: Its outcome is “inactive”.

Question: `Cc1cccc(N2CC(C(=O)Nc3nnc(SCC(=O)Nc4nccs4)s3)CC2=O)c1` (stereo not given) was tested. Which outcome did it give?
Answer: The outcome was “inactive”.

Question: How did the outcome turn out when `CN(C)c1nc(C(=O)Nc2ccccc2)nc(N(C)C)n1` was run?
Answer: The outcome was “inactive”.

Question: Which outcome does the source give for `CCOc1ccc(-c2nc(CSCC(=O)NC3CCCc4ccccc43)c(C)o2)cc1` (stereo not given) here?
Answer: The outcome was “inactive”.

Question: For `Cc1cc2cc3c(cc2nc1SCC(=O)N1CCOCC1)OCO3`, which outcome is on record?
Answer: The outcome was “inactive”.

Question: How did the outcome turn out when `CC(C)(C)OC(=O)CNC(=O)c1[nH]cnc1C(=O)N[C@@H](CCCCN)C(=O)OC(C)(C)C` was run?
Answer: The outcome was “inactive”.

Question: For `COc1ccc(OC)c(Nc2nnc(C)c(=O)[nH]2)c1`, which outcome is on record?
Answer: Its outcome is “inactive”.

Question: With `O=C(O)CCCNC(=O)c1cccc(C(=O)NCCCC(=O)O)n1` as the compound, how does the outcome read?
Answer: Its outcome is “inactive”.

Question: For `O=C(O)c1cc(O)c2c(c1)[C@@H]([C@H]1c3cc(C(=O)O)cc(O)c3C(=O)c3c(O[C@@H]4O[C@H](CO)[C@@H](O)[C@H](O)[C@H]4O)cccc31)c1cccc(O[C@@H]3O[C@H](CO)[C@@H](O)[C@H](O)[C@H]3O)c1C2=O`, which outcome is on record?
Answer: The outcome was “inactive”.

Question: With `CN(C)CCNC(=O)c1onc(CSc2ccncc2)c1C(=O)NCCN(C)C` as the compound, how does the outcome read?
Answer: The outcome was “inactive”.

Question: With `N#CC(C(=O)NCCc1ccccc1)c1nc2ccccc2nc1N1CCOCC1` (stereo not given) as the compound, how does the outcome read?
Answer: The outcome was “inactive”.

Question: Which outcome does the source give for `COc1ccc(NC(=O)CNC(=O)c2nn(-c3ccc(OC)c(Cl)c3)c(=O)c3ccccc23)c(OC)c1` here?
Answer: Its outcome is “inactive”.

Question: How did the outcome turn out when `Cc1ccc(-c2noc(C3CCN(S(C)(=O)=O)CC3)n2)o1` was run?
Answer: Its outcome is “inactive”.

Question: `Cc1nnc(N2C(=O)c3cccc4c([N+](=O)[O-])ccc(c34)C2=O)s1` was tested. Which outcome did it give?
Answer: The outcome was “inactive”.

Question: Which outcome does the source give for `CCOC(=O)CCCCCC(=O)Nc1ccc2c(c1)CC(=O)N([C@@H](C)CO)C[C@H](C)[C@@H](CN(C)C(=O)Nc1ccc3c(c1)OCO3)O2` here?
Answer: The outcome was “inactive”.

Question: How did the outcome turn out when `CSc1ccccc1C(=O)Nc1ccc(C)c(C)c1` was run?
Answer: Its outcome is “inactive”.

Question: With `CC(C)N(C(=O)[C@H]1CC(CC(=O)NCc2cccc(C(F)(F)F)c2)C(=O)N2CCc3c([nH]c4ccccc34)[C@]12C)C(C)C` (stereo not given in full) as the compound, how does the outcome read?
Answer: The outcome was “inactive”.

Question: For `N#Cc1ccc(C23OCCN2CCn2nc4ccccc4c23)cc1` (stereo not given), which outcome is on record?
Answer: Its outcome is “inactive”.

Question: How did the outcome turn out when `CCc1ccc(NC(=O)C/C(C)=N/NC(=O)COc2ccc(C)cc2Br)cc1` was run?
Answer: Its outcome is “inactive”.

Question: How did the outcome turn out when `COc1ccc(-c2csc(NNC3=NCCCCC3)n2)cc1` was run?
Answer: Its outcome is “inactive”.

Question: For `CC1(C)C2CCC1(CS(=O)(=O)N1CCN(c3ccccc3F)CC1)C(=O)C2` (stereo not given), which outcome is on record?
Answer: The outcome was “inactive”.

Question: For `Cc1ccc(O)c(C(=O)c2cc(C#N)c(=O)n(CC3CCCO3)c2)c1` (stereo not given), which outcome is on record?
Answer: Its outcome is “inactive”.

Question: With `CCOC(=O)c1ccc2c(c1)nc(COc1ccc3ccccc3c1)n2CC` as the compound, how does the outcome read?
Answer: Its outcome is “inactive”.

Question: With `O=C(NCc1ccccn1)c1ccc(OC2CCN(Cc3cccs3)CC2)cc1` as the compound, how does the outcome read?
Answer: The outcome was “inactive”.

Question: For `CCOC(=O)c1sc(Nc2nc(OC)cc(OC)n2)nc1C`, which outcome is on record?
Answer: The outcome was “inactive”.

Question: For `CN(C)C(=O)c1cccc(-c2csc(N3CCC(C(N)=O)CC3)n2)c1`, which outcome is on record?
Answer: Its outcome is “inactive”.

Question: How did the outcome turn out when `COc1ccc(-c2ccc3oc(-c4ccsc4)cc(=O)c3c2)cn1` was run?
Answer: Its outcome is “inactive”.

Question: Which outcome does the source give for `COc1ccc(CCNC(=O)c2cccc(NS(=O)(=O)c3ccccc3F)c2)cc1OC` here?
Answer: Its outcome is “inactive”.
